Source: PubChem BioAssay (National Center for Advancing Translational Sciences (NCATS))
HT1080 IDH1KD tx: qHTS for induction of synthetic lethality in tumor cells producing 2HG: qHTS for the HT-1080-IDH1KD cell line; HT-1080 IDH1 knockdown viability, ATP luminescence, 48 h; 2% of 360,000 active; Potency, µM (series often up to 46.1 µM), inactives show at the top dose activity, negative = toxicity, hits mostly cytotoxic;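 also: 0% = DMSO wells and -100% = cell-free medium wells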
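Assay cells: HT-1080 with IDH1 knockdown, 750 per well, RPMI/5% FBS. Exposure: 48 h at 37 °C following 2 h pre-incubation. Read: CellTiter-Glo luminescence; fitted concentration-response, curve class assigned.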
KB-V1 MDR tox: qHTS assay for MDR1-selective chemotherapeutics: Primary screen using the drug-selected MDR subline cells KB-V1; KB-V1 MDR cells viability, CellTiter-Glo, 72 h; Potency, µM (top dose mostly 46.1 µM), usual class: cytotoxic; 3.4% of 400,000 active; AID 1347076, 2019; also: nearly all actives have a fitted effect of over 60% in size
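In this primary screen, KB-V1 cells overexpressing P-gp are incubated with library compounds (lowest to highest concentration) for 72 h at 37 degrees C before a luminescent ATP viability read.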
DT40 TDP1 CPT: qHTS for Inhibitors of human tyrosyl-DNA phosphodiesterase 1 (TDP1): qHTS in cells in presence of CPT; 12% of 420,000 active; AID 686979, 2013; Potency, µM (top dose mostly 46.2 µM), inactives show top-dose activity change, negative = growth inhibition, most hits filed as inhibitors; chicken DT40 Tdp1-/-;hTDP1 cells + 20 nM CPT, ATP luminescence, 48 h; also: nearly all actives have a fitted effect of over 55% in size
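Cell growth measured by CellTiter-Glo luminescence after a minimum 48 h, 37 C compound exposure with 20 nM CPT in Tdp1-knockout DT40 cells stably expressing hTDP1, seeded 400/well; qHTS titration format.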
DT40 TDP1 no CPT: qHTS for Inhibitors of human tyrosyl-DNA phosphodiesterase 1 (TDP1): qHTS in cells in absence of CPT; DT40 Tdp1-/- hTDP1 cells, no CPT, ATP luminescence, 48 h; Potency, µM (highest dose often 46.2 µM), for the others: at the top dose activity change, negative = growth inhibition, usual class: inhibitors; 15% of 420,000 active; AID 686978, 2013; also: nearly all actives have a fitted effect of over 55% in size
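DT40 Tdp1-/-;hTDP1 cells, no CPT (DMSO vehicle only), 400 cells/well; compounds pin-transferred; ≥48 hr, 37 °C; CellTiter-Glo 30 min RT dark, luminescence read.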
HT1080NT lethal: qHTS for induction of synthetic lethality in tumor cells producing 2HG: qHTS for the HT-1080-NT fibrosarcoma cell line | HT-1080-NT fibrosarcoma viability, CellTiter-Glo ATP luminescence, 48 h | Potency, µM (series often up to 46.1 µM), inactives show at the top dose activity, negative = less viability, actives largely listed as cytotoxic | 1.6% of 360,000 active;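 also: NT is the 2HG producing partner of a matched IDH1 knockdown line; 0% = DMSO-treated cells and -100% = media-only wells without cells; nearly all actives have a fitted effect of over 55% in size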
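Compounds were tested in concentration-response format on HT-1080-NT cells for 48 hours at 37 degrees C. Cell viability came from CellTiter-Glo luminescence; curves were classified by r2, response magnitude and activity.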
KB-3-1 cytotox: qHTS assay for MDR1-selective chemotherapeutics: Primary screen using the parental adenocarcinoma cell KB-3-1 | KB-3-1 viability, CellTiter-Glo ATP luminescence, 72 h | Potency, µM (series often up to 46.1 µM), actives largely listed as cytotoxic | 1.4% of 400,000 active; also: nearly all actives have a fitted effect of over 60% in size
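KB-3-1 cells, DMEM (no phenol red) + 10% FBS; compound by pin transfer, 72 h, 37 °C. Readout: CellTiter-Glo luminescence after 10 min. Data normalized, curve-fitted.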
* hit, by the source's call; i = inactive; u = inconclusive; x = no result given. Only some compounds are listed: those with a hit (about 19% of all), similar ones and a draw of the others. Calls follow the shape of the dose curve; as a rule, active = well fitted curve in the direction sought with a large enough effect; inconclusive = small, poorly fitted or top-dose-only effect, or another doubt; inactive = no such curve, though single readings can be large; an effect the other way counts as inactive or inconclusive. Unless noted, % is scaled to controls: 0 for no effect and ±100 for the full control effect; potency is read from the fitted curve at half-maximal effect.

SMILES	HT1080 IDH1KD tx	KB-V1 MDR tox	DT40 TDP1 CPT	DT40 TDP1 no CPT	HT1080NT lethal	KB-3-1 cytotox
CCOc1cc2c(cc1OCC)C(CC(=O)O)N(C(=O)Nc1ccc(Br)c(C)c1)CC2 (centres undefined)	x	x	-12%	u	x	x
COc1ccc(C(=O)N(CC(=O)Nc2sc(C)c(C)c2C(N)=O)C2CCCC2)cc1	-3%	u	u	u	-1%	i
Cc1c2cnn(CC(=O)N3CCCCC3)c(=O)c2c(C)n1Cc1ccc(Cl)cc1	x	i	23µM*	23µM*	x	u
Cc1ccc(CN(Cc2cc3cc4c(cc3[nH]c2=O)OCCO4)Cc2nnnn2Cc2ccco2)cc1	u	15µM*	u	u	-29%	i
Cc1cccc2cc(C(c3nnnn3C(C)(C)C)N(Cc3ccco3)CC3CCCO3)c(=O)[nH]c12 (centres undefined)	-5%	i	u	u	0%	i
CCc1ccc(CNc2ccc3c(c2)ncn3C(C)(C)C)cc1	-7%	i	21µM*	21µM*	-17%	i
CN(C)C(=O)COC(=O)c1cccnc1Nc1ccccc1F	11%	16µM*	-2%	1%	9%	i
Cc1ccccc1CSCC1Nc2ccc(C(=O)NCCc3ccccc3)cc2NC1=O (centres undefined)	-2%	i	u	u	4%	i
Cc1cccc(NC(=O)COc2ccccc2C(=O)NC(C)c2ccccc2)c1 (centres undefined)	-15%	u	u	29µM*	-8%	u
OC1CCC(Nc2ccn3nc(-c4cccc(Cl)c4)cc3n2)CC1 (centres undefined)	-15%	i	u	u	0%	i
COc1ccc(CN2C(=O)CSCC2(C)C(=O)Nc2ccc3c(c2)OCCO3)cc1 (centres undefined)	0%	i	u	u	5%	i
Nc1nc(CN2CCC(Cc3ccccc3)CC2)nc(Nc2ccccc2)n1	-1%	i	18µM*	23µM*	-17%	u
CCOC(=O)c1c(-c2ccco2)csc1NC(=O)CSc1nnc(N)s1	u	i	u	u	u	i
CC(=O)OCC(=O)C1(O)CCC2C3CCC4C(OC(C)=O)C(=O)CCC4(C)C3C(=O)CC21C (centres undefined)	8%	i	10%	7%	7%	i
CC1CC1c1ccc(/C=C(\C#N)C(=O)Nc2ccccc2Cl)o1 (centres undefined)	11%	u	-21%	u	6%	i
COc1cccc(/C=N\NC(C)=O)c1OC/C=C/c1ccccc1	-20%	u	u	u	-7%	u
Cc1cc(C)c(C)c(S(=O)(=O)N2CCC(C(=O)Nc3ccncc3)CC2)c1C	u	i	u	8.2µM*	u	i
O=S(=O)(Nc1cccc(C(F)(F)F)c1)c1cnc[nH]1	-1%	i	0%	-20%	5%	i
CN(Cc1ccccc1)C(=O)c1ccc(NC(=O)Cc2ccc(NC(=O)C3CCN(C(=O)CCc4ccccc4)CC3)cc2)cc1	u	i	26µM*	10µM*	-22%	i
O=S(=O)(NCC(c1cccnc1)N1CCN(Cc2ccccc2)CC1)c1ccc(F)cc1 (centres undefined)	-3%	i	u	-30%	-1%	i
CCCCN(C(=O)CC1CCCCC1)c1c(N)n(CCCC)c(=O)[nH]c1=O	1%	i	-21%	u	8%	i
CN(C(=O)COC(=O)/C=C/c1ccccc1)C1CCS(=O)(=O)C1 (centres undefined)	u	i	-2%	-13%	-18%	i
NC(=O)c1oc2ccccc2c1NC(=O)c1ccc([N+](=O)[O-])o1	2.1µM*	7.3µM*	0.73µM*	0.58µM*	1.5µM*	3.7µM*
CCc1ccccc1NC(=O)c1nnn(Cc2ccc(Cl)cc2)c1N	x	i	u	13µM*	x	i
CCN(CC)S(=O)(=O)c1ccc(OC)c(NC(=O)CSc2cc(Cl)ccc2Cl)c1	3%	13µM*	u	u	-8%	i
SMILES	HT1080 IDH1KD tx	KB-V1 MDR tox	DT40 TDP1 CPT	DT40 TDP1 no CPT	HT1080NT lethal	KB-3-1 cytotox
CCOC(=O)C(=CN=C(N)Nc1nc2ccccc2o1)C(=O)OCC	-1%	i	-6%	-18%	1%	i
CCOC(=O)N1CCC(NC(=O)c2ccc3c(c2)N(Cc2ccc(F)cc2)CCS3)CC1	-15%	u	23µM*	23µM*	-25%	u
COC(=O)c1cccc(Cn2c(Cl)c(/C=N/NC(=O)c3ccccc3Cl)sc2=O)c1	-11%	u	u	u	-15%	i
O=C(Nc1ccc(S(=O)(=O)N2CCCCC2)cc1)c1ccncc1	u	i	u	u	-8%	i
COc1cccc(NC(=O)CSc2nccn2Cc2ccc3c(c2)OCO3)c1	x	i	-29%	u	x	i
CC(C)CCOc1cccc(OCC(=O)Nc2ccncc2)c1	u	2.9µM*	u	13µM*	u	u
COc1ccc(C2CCN(Cc3cccnc3)CC2O)cc1 (centres undefined)	11%	i	-11%	-12%	9%	i
O=c1oc2ccccc2c(N2CCN(c3ccccc3F)CC2)c1CN1CCCC1	x	i	u	u	x	i
COc1ccccc1CN(Cc1cc2c(C)ccc(C)c2[nH]c1=O)Cc1nnnn1Cc1ccco1	-8%	i	23µM*	18µM*	-8%	u
Cc1ccc(-n2nc3c(=O)n(CCCC(=O)NC(C)c4ccccc4)nc(C)c3c2C)cc1 (centres undefined)	x	x	-23%	u	x	x
COC(=O)N/N=C/c1cn(Cc2ccc(Cl)cc2Cl)c2ccccc12	-24%	16µM*	u	u	-18%	u
CCS(=O)(=O)c1nc(S(=O)(=O)c2ccc(C)cc2)c(NC)s1	x	i	1%	2%	x	i
COc1ccc(NC(=O)C(=O)NCCN2CCN(C(=O)c3ccc(C(C)(C)C)cc3)CC2)cc1	-17%	i	16µM*	16µM*	11%	i
CCCN=C1N(CC)C[C@@H]2[C@@H]3C(=O)N(C)C(=O)[C@@H]3[C@](Cc3ccccc3)(C(=O)OC)N12	1%	i	-13%	-2%	-3%	i
Cn1cccc1/C=N/N1CCN(Cc2cccc3ccccc23)CC1	-1%	i	u	13µM*	-25%	i
CC(=O)c1ccc(N2CCN(C(=O)c3ccccc3SCC(=O)NCc3ccco3)CC2)c(F)c1	-7%	21µM*	u	u	-8%	i
CC(=O)C1=C(O)C(=O)N(c2ccc(Br)cn2)C1c1ccc(F)cc1 (centres undefined)	26%	u	15%	-24%	u	i
COc1ccc(C2(CNC(=O)C(=O)Nc3ccc(F)cc3)CCCC2)cc1OC	x	i	18µM*	18µM*	x	u
